ASM inhibitor – Inhibitors of Secretory Acid Sphingomyelinase (S-ASM): qHTS | actives 0.006% (n = 340,000) | Potency, µM (doses to about 57.5 µM), hits mostly inhibitors | AID 504937, 2011 | placental ASM, HMU-PC fluorogenic substrate, 60 min
Target sequence (P17405 47-631 limits assumed): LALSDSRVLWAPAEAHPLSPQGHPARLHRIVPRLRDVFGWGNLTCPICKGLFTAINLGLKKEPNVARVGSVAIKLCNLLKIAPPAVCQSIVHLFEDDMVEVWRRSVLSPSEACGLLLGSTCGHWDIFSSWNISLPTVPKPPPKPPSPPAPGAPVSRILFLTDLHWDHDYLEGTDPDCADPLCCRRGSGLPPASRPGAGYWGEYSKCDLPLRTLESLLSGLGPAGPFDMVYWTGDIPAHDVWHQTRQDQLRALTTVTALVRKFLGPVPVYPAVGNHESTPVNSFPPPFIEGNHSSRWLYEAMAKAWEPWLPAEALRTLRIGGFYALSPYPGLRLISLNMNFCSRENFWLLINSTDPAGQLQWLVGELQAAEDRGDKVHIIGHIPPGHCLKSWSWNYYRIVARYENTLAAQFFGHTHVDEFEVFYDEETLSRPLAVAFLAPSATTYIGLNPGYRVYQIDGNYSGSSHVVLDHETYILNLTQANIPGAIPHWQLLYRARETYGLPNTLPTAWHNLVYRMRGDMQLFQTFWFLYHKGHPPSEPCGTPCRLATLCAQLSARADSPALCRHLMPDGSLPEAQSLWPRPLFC
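HMU-PC0 cleavage (9 uM final) by human placental ASM, 60 min at 37 °C following 10 min compound exposure at RT; stopped at pH 10, fluorescence Ex 386/Em 447 nm.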
TDP1 cell CPT – qHTS for Inhibitors of human tyrosyl-DNA phosphodiesterase 1 (TDP1): qHTS in cells in presence of CPT. Potency, µM (doses to about 46.2 µM), usual class: inhibitors. actives 12% (n = 420,000). chicken DT40 Tdp1-/-;hTDP1 cells + 20 nM CPT, ATP luminescence, 48 h; also: nearly all actives have a fitted effect of over 55% in size
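Chicken DT40 Tdp1-/- cells complemented with human TDP1, 400 cells/well, exposed to compounds plus 20 nM camptothecin for at least 48 h at 37 C; viability read as ATP content by CellTiter-Glo luminescence.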
IL-1B inflam inh – qHTS for Inhibitors of Inflammasome Signaling: IL-1-beta AlphaLISA Primary Screen; THP-1 LPS/ATP IL-1B secretion, AlphaLISA, 16 h; active compounds read low; activity change, % at 57.5 µM; actives 4.7% (n = 360,000); in the data active = activity change below about -50%; inconclusive = mostly about -30% to -49%
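Secreted IL-1B measured by AlphaLISA bead assay after 16 h compound exposure of THP-1 cells; compounds (final up to 57.5 uM) added 1 h before LPS (250 ng/mL) and ATP (1.25 mM) stimulation; lower signal means less secretion.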
HepG2 tox – qHTS for Inhibitors of TGF-b: Cytotox Counterscreen. AID 588856, 2011. Potency, µM (top dose mostly 46.1 µM), hits mostly cytotoxic. HepG2 CAGA-GFP viability, ATP luminescence, 18 h. actives 0.76% (n = 410,000)
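HepG2 CAGA-GFP cells (1000/well, DMEM with 1% FBS) received compound, then TGF-beta at 500 pg/mL final, and were incubated 18 hours at 37 degrees C. Viability was read by CellTiter-Glo luminescence. Media-only wells were set as complete cell-killing and DMSO as no toxicity.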
TDP1 cell noCPT – qHTS for Inhibitors of human tyrosyl-DNA phosphodiesterase 1 (TDP1): qHTS in cells in absence of CPT. Potency, µM (top dose mostly 46.2 µM), usual class: inhibitors. actives 15% (n = 420,000). DT40 Tdp1-/- hTDP1 cells, no CPT, ATP luminescence, 48 h; also: nearly all actives have a fitted effect of over 55% in size
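Chicken DT40 Tdp1-/- cells complemented with human TDP1, screened without camptothecin (DMSO vehicle only), 400 cells/well. Compounds pin-transferred, cells incubated at 37 °C for at least 48 hr. Growth read as ATP-dependent luminescence (CellTiter-Glo, 30 min at RT).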
TGFb SMAD3 inh – qHTS for Inhibitors of TGF-b. HepG2 CAGA-GFP TGF-b/SMAD3 reporter, GFP fluorescence, 18 h; TGF-beta stimulated, 500 pg/mL final. Potency, µM (top dose mostly 46.1 µM), hits mostly inhibitors. actives 1.2% (n = 410,000). AID 588855, 2011; also: nearly all actives have a fitted effect of over 65% in size
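HEPG2 CAGA-GFP reporter cells (1000/well, DMEM with 1% FBS) received compounds, then recombinant TGF-beta at 500 pg/mL final for 18 hours at 37 degrees C. Per-cell GFP summed per well was normalised to unstimulated and stimulated DMSO controls before curve fitting.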
A number is an active result; n = inactive; u = inconclusive; x = no result given; ! = not confirmed by another sample. Rows were chosen to be rich in hits. Some 19% of all compounds tested hit in one or more screens of this group. Unless noted, calls follow the shape of the dose curve; as a rule, active = well fitted curve in the direction sought with a large enough effect; inconclusive = small, poorly fitted or top-dose-only effect, or another doubt; inactive = no such curve, though single readings can be large; an effect the other way counts as inactive or inconclusive.

SMILES	ASM inhibitor	TDP1 cell CPT	IL-1B inflam inh	HepG2 tox	TDP1 cell noCPT	TGFb SMAD3 inh
COc1ccc(C2=C(C)C(=O)N(Cc3ccc(C(=O)NCc4ccccc4C)cc3)S2(=O)=O)cc1	x	u	x	n	u	n
COc1cc2c(cc1NC(=O)COC(=O)C1CC(=O)N(Cc3ccco3)C1)oc1ccccc12 (configuration not stated)	n	n	-56	n	n	n
CCOC(=O)N1CCN(C(=O)c2ccc3c(Cl)c4c(nc3c2)CCCC4)CC1	n	u	-51	n	u	u
O=[N+]([O-])c1ccccc1S(=O)(=O)Nc1cccc(S(=O)(=O)N2CCCC2)c1	n	n	n	n	n	n
Cn1ccc2c(N3CCCCCC3)cc3c(c21)C1CCC3O1 (configuration not stated)	x	20.6µM	n	n	u	n
COc1cc(C2C3=C(Nc4nc(N)[nH]c(=O)c42)c2ccccc2C3=O)ccc1O (configuration not stated)	n	n	n	n	n	n
CCC(=O)N(C)C[C@H]1Oc2cc(-c3cccnc3)ccc2S(=O)(=O)N([C@H](C)CO)C[C@H]1C	x	n	n	n	n	n
COc1ccc(C(=O)O)cc1S(=O)(=O)N(C)C	n	n	n	n	n	n
O=C(C1CCCCC1)N(Cc1cccnc1)c1nc2ccc(F)cc2s1	x	u	x	n	u	u
O=C(O)C1CCCN1C(=O)OCC1c2ccccc2-c2ccccc21 (configuration not stated)	n	n	n	n	n	n
COc1cccc(C(O)c2ncc(-c3cccc(F)c3)[nH]2)c1 (configuration not stated)	x	u	n	n	n	n
O=[N+]([O-])c1cccc(CSc2ncnc3ccccc23)c1	n	n	-61	n	u	n
COc1cc(/C=c2\s/c(=C(/C#N)C(=O)N3CCCC3)n(-c3ccccc3)c2=O)ccc1O	n	u	n	n	9.2µM	n
Cc1cccc(NC(=O)C2CCN(S(=O)(=O)c3ccc4c(c3)CCCN4C(=O)C3CCC3)CC2)c1	x	u	x	n	u	n
CCOc1cccc2sc(NC(=O)c3ccc(S(=O)(=O)N4CCCCC4)cc3)nc12	x	u	x	n	n	n
COc1ccc(-n2cc(-c3ccccc3)c3c(NC4CCCCC4)ncnc32)cc1	x	u	x	n	12µM	n
CCCOc1ccc(F)cc1-c1cc(C(=O)NCc2cc(C(F)(F)F)cc(C(F)(F)F)c2)[nH]n1	x	u	n	n	u	n
Cc1ccc2oc(C(=O)NCC(c3ccc(Cl)cc3)N3CCOCC3)c(C)c2c1 (configuration not stated)	x	8.2µM	x	n	10µM	n
COc1ccc(OC)c(N(CC(=O)Nc2ccccc2)S(=O)(=O)c2ccccc2)c1	n	u	n	n	u	n
COc1cc(C(=O)NC(=S)Nc2ccc(Cc3ccncc3)cc2)cc(OC)c1OC	n	u	n	n	u	u
O=C(Cc1nc2ccccc2[nH]1)c1cccc([N+](=O)[O-])c1	n	2.91µM	n	n	3.66µM	u
COc1ccc2c(CC(=O)Nc3ccc4nc(N5CCOCC5)sc4c3)coc2c1	x	u	n	n	u	n
Cc1noc(C)c1NC(=O)N(C)C[C@@H]1OCc2ccccc2-c2c(n(C)c3ccccc23)C(=O)N([C@H](C)CO)C[C@H]1C	x	n	n	n	u	n
COc1ccc(-c2cn(Cc3cccc(OC)c3)nn2)cc1	n	13µM!	n	n	11µM!	n
CCc1ccccc1N(C)C(=O)c1cnc(N2CCOCC2)c2ccccc12	x	u	x	n	n	n

Source: PubChem (National Center for Advancing Translational Sciences (NCATS))
